Rv3671c protease – Rv3671c (M. tuberculosis) protease inhibition; P9WHR9; inhibition, % at 5.96 µM; 0.048% of 320,000 active; in the data active = inhibition above about 38%;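 also: extracellular domain of Rv3671c used as enzyme; 0% = enzyme with DMSO and 100% = no enzyme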
GDH-TPI inh – inhibits GDH-TPI coupling enzymes, artifact for Mtb FBA screen | inhibition, % at 4.8 µM | 1.2% of 360,000 active | AID 588335 | GDH-TPI coupled enzyme counterscreen, NADH absorbance; in the data active = inhibition above about 30%;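 also: 0% = DMSO wells and 100% = wells lacking the enzyme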
Mtb bLac sens – beta-lactam sensitization of Mtb H37Rv; inhibition, % at 25 µM; M. tuberculosis H37Rv growth with meropenem, percent inhibition; 0.27% of 330,000 active; call rule not given here;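 also: growth measured after seven days incubation then overnight dye step; 0% = bacteria only wells and 100% = bacteria with antibiotic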
FBA Mtb inh – Mtb fructose-bisphosphate aldolase inhibition; P9WQA3; purified M. tuberculosis FBA, fluorescence read-out; inhibition, % at 1 µM; 2.3% of 360,000 active; in the data active = inhibition above about 27%;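 also: 0% = vehicle and 100% = reference inhibitor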
UGM FP inh – inhibitors of M. tuberculosis UDP-galactopyranose mutase; P9WIQ1; purified UGM, fluorescence polarization probe displacement; inhibition, % at 10 µM; 0.06% of 320,000 active; AID 504406; in the data active = inhibition above about 10%, passing the limit was not always enough; inconclusive = no clear call, values can overlap the other calls
Target sequence (P9WIQ1 whole entry, looked up): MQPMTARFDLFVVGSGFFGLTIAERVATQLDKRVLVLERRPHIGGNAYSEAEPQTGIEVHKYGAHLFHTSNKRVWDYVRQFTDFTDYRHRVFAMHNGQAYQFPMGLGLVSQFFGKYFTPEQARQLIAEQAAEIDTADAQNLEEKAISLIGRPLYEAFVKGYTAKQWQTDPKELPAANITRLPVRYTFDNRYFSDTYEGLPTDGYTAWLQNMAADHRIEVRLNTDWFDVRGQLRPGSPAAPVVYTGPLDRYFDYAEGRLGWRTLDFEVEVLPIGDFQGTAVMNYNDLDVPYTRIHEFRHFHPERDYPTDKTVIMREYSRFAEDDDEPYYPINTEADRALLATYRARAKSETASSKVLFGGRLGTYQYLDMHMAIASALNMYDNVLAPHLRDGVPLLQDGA
FadD28 FP inh – inhibitors of Mycobacterium tuberculosis FadD28 bisubstrate binding. FadD28 bisubstrate probe binding, fluorescence polarization. inhibition, % at 12.5 µM. 0.22% of 360,000 active; in the data active = inhibition above about 8.5%, passing the limit was not always enough; inconclusive = no clear call, values can overlap the other calls
The depositor's hits bear a star; ? = inconclusive; . = no result shown; + = active, no number. Most compounds without a hit are left out; they make up all but 3.7% or so of the library.

SMILES	Rv3671c protease	GDH-TPI inh	Mtb bLac sens	FBA Mtb inh	UGM FP inh	FadD28 FP inh
CCc1ccc(Nc2cnn(C34CC5CC(CC(CC(=O)O)(C5)C3)C4)c(=O)c2Cl)cc1	-3	16	1	3	-2	-1
COC(=O)c1c(C(=O)OC)c(C)n(Cc2ccco2)c1C	-6	4	.	-1	4	1
CCCCCn1c(N)c(C(=O)NCc2cccs2)c2nc3ccccc3nc21	-96	.	-12	.	3	.
CCOc1c2ccccc2nn1CCOC	5	4	-6	10	2	-1
CCC1(C)Cc2ccccc2-c2nc(NCCO)n(-c3ccc(C)cc3)c(=O)c21 (stereo not drawn)	1	17	6	163*	1	0
COCCC(=O)N1CCC(n2nccc2NC(=O)c2ccccc2C)CC1	-4	-4	7	-1	-1	1
CC1(C(=O)NS(=O)(=O)C2CC2)CCN(C(=O)c2ccc(F)c(Cl)c2)C1 (stereo not drawn)	.	3	.	-1	.	-1
CNC(=S)NN=C(C)c1ccc(OC)cc1O	.	39*	.	4	.	1
C(=N\n1cncn1)/c1ccc(N2CCOCC2)cc1	-6	46*	-1	-3	-1	-1
CC(C)(C)Cc1c(-c2ccc(Br)cc2)nc2ccc(Br)cn12	.	13	.	3	.	-1
COc1ccc(CCNC(=S)N2CCN(S(=O)(=O)c3ccc(C)cc3)CC2)cc1	6	-6	-2	-1	0	-2
O=C(N/N=C/c1ccccc1)c1ccco1	2	-5	-2	1	2	-3
O=c1ccc2cc(O[C@@H]3O[C@H](CO)[C@@H](O)[C@H](O)[C@H]3O)c(O)cc2o1	.	18	.	+	.	-3
COc1cc2c3nnc(-c4ccccc4)c-3cn(Cc3ccccc3F)c2cc1OC	0	.	12	.	11*	.
Cc1oncc1C(=O)Nc1cccc(C#N)c1	5	7	?	2	2	1
O=c1[nH]c(=S)[nH]c2nc(-c3ccccc3)cnc12	-6	16	33	2	3	-3
Cn1cnc([N+](=O)[O-])c1Sc1nc(N)nc2c1ncn2C1CC(O)C(CO)O1 (stereo not drawn)	.	12	.	2	.	0
N#Cc1cc2cc3c(cc2nc1N1CCOCC1)OCO3	-3	1	-9	112*	5	-4
Cc1ccc(C(=O)NNC(=O)CSc2nnc3c(n2)[nH]c2ccc(F)cc23)cc1	-2	11	4	2	0	-2
O=C(CC1S/C(=N/N=C/c2cccs2)NC1=O)Nc1ccccc1F (stereo not drawn)	-3	33*	0	4	-3	-2
CCOC(=O)N1CCN(/C=C(\C#N)c2nc3ccccc3s2)CC1	-15	35*	-15	1	0	-2
CSc1ccc(/C=N/Nc2cccc(C(=O)O)c2)cc1	.	11	.	5	.	13*
CC(C)(C)NC(=O)C[C@H]1C[C@H](C(=O)N2CCOCC2)[C@@]2(CCC3CCCC3)c3[nH]c4cc(-c5ccco5)ccc4c3CCN2C1=O	.	15	.	24	.	-2
Cc1ccc2oc(=O)c3cc(C(=O)NCCCN4CCCC(C)C4)sc3c2c1 (stereo not drawn)	-2	27	0	5	3	-2
CC[n+]1c(/C=C/N(C)c2ccccc2)sc2ccc(Cl)cc21	-58	5	5	-1	0	-2
SMILES	Rv3671c protease	GDH-TPI inh	Mtb bLac sens	FBA Mtb inh	UGM FP inh	FadD28 FP inh
COc1ccc(NC(=O)CC(C)CC(=O)NCc2ccc(F)cc2)c(OC)c1 (stereo not drawn)	8	9	-2	2	0	0
COc1ccc(/C=N/NC(=S)Nc2cc(S(=O)(=O)N3CCOCC3)ccc2N2CCOCC2)cc1O	-1	42*	4	0	-1	-6
COCOCCn1cc(CN2CCS(=O)(=O)N(Cc3ccc(-c4ccc(F)cc4)cc3)C(CC(C)C)C2=O)nn1 (stereo not drawn)	.	1	.	-1	.	-7
COc1cc(C(C)=O)ccc1OC(=O)c1cc2cccc(OC)c2oc1=O	11	57*	-1	-2	-1	-1
O=C(CSC1=NNC(c2ccccn2)S1)Nc1ccc(C(F)(F)F)cc1 (stereo not drawn)	2	32*	20	-2	0	0
CNC(=S)N1CCN(c2c(F)cc3c(=O)c(C(=O)O)cn(C4CC4)c3c2OC)CC1C (stereo not drawn)	-4	9	100	14	-2	-3
O=C(NCc1cccnc1)c1ccc(NS(=O)(=O)c2cccc([N+](=O)[O-])c2)cc1	0	10	2	-3	-1	1
Cn1cnc2c(N/N=C/c3cccs3)ncnc21	3	39*	-9	-2	1	-2
O=C(Oc1ccc2c(=O)c(Oc3ccc4ccccc4c3)coc2c1)c1cncc(Br)c1	-12	3	5	30*	-2	-4
O=C1[C@@H]2[C@@H](CN3CN(c4ccccc4)N=C(c4ccccc4)[C@@]23c2ccccc2)C(=O)N1c1ccccc1	.	17	.	34*	.	-3
CC(NC(=O)c1cc(S(=O)(=O)N2CCCC2)ccc1Cl)c1ccccn1 (stereo not drawn)	3	6	-4	-3	6	-1
COc1ccc(S(=O)(=O)N(C)[C@H]2C[C@H]3c4cc(N5CCN(C)CC5)ccc4CCN3C(=O)[C@H]2[C@H](C)O)cc1	.	-2	.	4	.	1
O=[N+]([O-])c1ccc(NCCCO)c(S(=O)(=O)N2CCOCC2)c1	0	40*	0	-2	1	-5
C=Cc1ccc(Cn2c(C)c(C(=O)NCc3ccc(C#N)cc3)sc2=O)cc1	.	-2	.	3	.	-9
CN(C)c1ccc(/C=N/NC(=O)CCCO)cc1	-3	22	-1	20	-1	0
CNc1ccc(-c2ccccc2OC)cn1	.	22	.	114*	.	0
CCCCC(=O)N(C)c1c(C)nc2ccc(C(=O)N3CCN(C(=O)c4ccco4)CC3)cn12	.	-11	.	0	.	-5
CC1(c2ccc(Cl)cc2Cl)NC(=O)N(CC(=O)NC2CCCCC2)C1=O (stereo not drawn)	12	-7	-3	0	2	-3
NC(=S)N/N=C/c1ccc(-c2ccc(SC(F)F)cc2)o1	4	45*	94	9	-4	-1
Cc1cccc(C)c1NC(=O)/C(C#N)=C/c1cccs1	-1	42*	62	3	-2	0
CCOc1ccc(-c2nc(C#N)c(NCC(C)C)o2)cc1	-10	18	99	156*	0	0
C=CCN(c1ccccc1OC)S(=O)(=O)c1cccc(C(=O)OCC(=O)c2c(N)n(C)c(=O)n(C)c2=O)c1	.	2	.	-1	.	-4
Cn1c(N2CCOCC2)nc(-c2ccccc2)c1-c1ccccc1	-5	2	1	103*	0	0
CC(NC(=O)/C(C#N)=C/c1ccco1)c1ccccc1 (stereo not drawn)	2	52*	-6	-1	1	-2
Cc1cc2nc(-c3ccc[nH]c3=O)n(Cc3ccc(F)cc3)c2cc1C	3	14	1	198*	-1	.
